ANO1 activ – activates or potentiates the mouse TMEM16A chloride channel | B-score at 10 µM | Q8BHY3 | 340,000 tested, 0.3% active | HEK293 TMEM16A/YFP-H148Q/I152L, iodide quench fluorescence; stronger effect = lower value;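 active = fluorescence-ratio B-score plate-corrected deviation score at least 3 library SD below zero, with starting fluorescence score within 5 deviations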;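 note: channel opened by trigger with iodide after compound preincubation; score built on the fluorescence ratio of max minus min over baseline; more negative score means more quench and so TMEM16A activation or potentiation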
KCNK3 block – human KCNK3 channel inhibition, primary screen; AID 602410; 340,000 tested, 0.84% active; CHO-KCNK3 thallium flux, FluxOR fluorescence; stronger effect = lower value; O14649; B-score at 10 µM;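 active = B-score under library mean minus 4 SD, starting fluorescence ratio at most library mean plus 5 SD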;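 note: more negative B-score means stronger inhibition of thallium flux through KCNK3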
ANO1 block – inhibitors of mouse TMEM16A calcium-activated chloride channel; HEK293 TMEM16A/YFP iodide influx fluorescence, ionomycin; normalized B-score (activity score, 25-100; higher = stronger inhibition) at 10 µM; 310,000 tested, 1.2% active;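 active = ratio plate-corrected score three or more library SD toward inhibition, starting fluorescence score within five deviations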;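 note: score derived from kinetic fluorescence span divided by baseline fluorescence per well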
Kir21 block – blocks the mouse Kir2.1 inward-rectifier potassium channel | P35561 | B-score at 10 µM | 310,000 tested, 0.85% active | HEK293-Kir2.1, FluxOR thallium flux fluorescence; stronger effect = lower value | AID 1672;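 active = fluorescence ratio B-score at or below minus 3 SD of library scores, with starting-brightness B-score within 2 SD, cut at about -4.2 in these data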;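 note: channel flux triggered by added potassium and thallium sulfate stimulus; B-score of peak minus minimum fluorescence over baseline after thallium stimulus; more negative B-score means stronger Kir2.1 block with less thallium influx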
KCNK9 inh – inhibitors of human KCNK9 two-pore domain potassium channel; 310,000 tested, 1.2% active; HEK293 KCNK9, FluxOR thallium flux fluorescence; stronger effect = lower value; B-score at 10 µM; AID 488922;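 active = ratio B-score over 3 SD below the library mean, with starting fluorescence within 5 SD of its mean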;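 note: negative B-score means less thallium flux so channel inhibition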
Target sequence (Q9NPC2 whole entry, looked up, the tested form may be a part): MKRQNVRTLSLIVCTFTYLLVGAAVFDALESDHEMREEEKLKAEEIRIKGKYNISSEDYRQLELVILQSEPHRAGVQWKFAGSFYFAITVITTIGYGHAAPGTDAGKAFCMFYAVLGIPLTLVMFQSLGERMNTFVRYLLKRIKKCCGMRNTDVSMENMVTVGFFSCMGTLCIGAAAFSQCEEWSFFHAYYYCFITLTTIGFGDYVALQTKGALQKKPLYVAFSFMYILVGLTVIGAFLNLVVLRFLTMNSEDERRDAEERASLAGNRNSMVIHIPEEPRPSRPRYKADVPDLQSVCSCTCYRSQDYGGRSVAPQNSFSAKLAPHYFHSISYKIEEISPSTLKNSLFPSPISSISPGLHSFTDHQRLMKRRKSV
KCNK9 block conf – human KCNK9 inhibitor confirmation; 4,900 tested, 43% active; shares compounds with KCNK9 inh; inhibition, % at 10 µM; HEK293 KCNK9 cells, FluxOR thallium flux fluorescence;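 active = thallium signal inhibited by more than 5 SD of the compound-free buffer control wells, on both duplicate plates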;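 note: 0% = assay buffer control wells without compound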
Kir2-1 spec – selectivity of KCNK9 modulators against mouse Kir2.1 | shares compounds with KCNK9 inh | Kir2.1 cells, FluxOR thallium flux fluorescence | inhibition, % at 10 µM | 4,900 tested, 4% active | AID 492993;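 active = thallium signal drop more than 5 SD beyond the mean of the no-compound control wells, seen in both duplicate plates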;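 note: signal is fluorescence rise after thallium addition divided by baseline fluorescence; plate controls were assay buffer only for no effect and full block by chlorpromazine control for full effect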
HEK293 Tl ctr – second counter-screen for KCNK9 modulators: effect in non-induced cells. non-induced KCNK9-HEK293, FluxOR thallium flux. inhibition, % at 10 µM. 4,900 tested, 40% active. shares compounds with KCNK9 inh;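 active = thallium signal drop beyond 5 SD of the untreated control mean, on both duplicate plates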;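 note: plate controls were buffer only IC0 wells for no effect and SID17386958 at its maximal inhibitory level for full effect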
Starred values were filed as active, the others as inactive. A selection: hits, their analogues and other compounds. The true share with any hit is near 3.5%.

How did Cc1sc2nc(C3CC3)nc(SCC(=O)N3c4ccccc4CC3C)c2c1C (configuration not stated) do in these assays?
ANO1 activ: inactive; KCNK3 block: inactive; ANO1 block: inactive; Kir21 block: -1.2; KCNK9 inh: inactive; KCNK9 block conf: inactive; Kir2-1 spec: inactive; HEK293 Tl ctr: inactive

What do the screens show for `CCC(Oc1ccccc1)C(=O)Nc1ccccc1N1CCCCC1` (configuration not stated)?
ANO1 activ: inactive; KCNK3 block: inactive; ANO1 block: inactive; Kir21 block: -0.15; KCNK9 inh: -15*; KCNK9 block conf: 50%*; Kir2-1 spec: inactive; HEK293 Tl ctr: 41%*

Results for Cc1ccccc1CN(CC(=O)Nc1cccc([N+](=O)[O-])c1)S(=O)(=O)c1ccc(Cl)cc1 ?
ANO1 activ: inactive; KCNK3 block: inactive; ANO1 block: inactive; Kir21 block: -0.01; KCNK9 inh: inactive; KCNK9 block conf: inactive; Kir2-1 spec: inactive; HEK293 Tl ctr: inactive

How did CC(=O)c1ccc(C(=O)N2CCCC(C(=O)c3ccc(Cl)cc3)C2)s1 (configuration not stated) do in these assays?
ANO1 activ: inactive; KCNK3 block: inactive; ANO1 block: inactive; Kir21 block: -0.75; KCNK9 inh: inactive; KCNK9 block conf: inactive; Kir2-1 spec: inactive; HEK293 Tl ctr: inactive

How did O=C(NCc1ccccc1F)C1CCCN1C(=O)Nc1ccc(F)cc1 (configuration not stated) do in these assays?
ANO1 activ: inactive; KCNK3 block: inactive; ANO1 block: inactive; Kir21 block: -1.3; KCNK9 inh: inactive

Results for CCN(CC)S(=O)(=O)c1ccc(NC(=O)c2cc(=O)[nH]c3ccccc23)cc1 ?
ANO1 activ: inactive; KCNK3 block: inactive; ANO1 block: inactive; Kir21 block: 0.52; KCNK9 inh: inactive

Results for COC(=O)c1ccccc1NC(=O)C12CC3CC(C1)CC(n1cnc(Cl)n1)(C3)C2 ?
ANO1 activ: inactive; KCNK3 block: inactive; ANO1 block: inactive; Kir21 block: 0.95; KCNK9 inh: inactive; KCNK9 block conf: inactive; Kir2-1 spec: inactive; HEK293 Tl ctr: inactive

How did CC(C)[C@H](NC(=O)N1CC(=O)Nc2ccccc21)C(=O)N[C@H](Cc1ccccc1)C(=O)O do in these assays?
ANO1 activ: inactive; KCNK3 block: inactive; ANO1 block: inactive; Kir21 block: 0.01; KCNK9 inh: inactive

How did Cc1c(OCC(=O)NC2CC(C)(C)NC(C)(C)C2)ccc2c1oc(=O)c1ccccc12 do in these assays?
ANO1 activ: inactive; KCNK3 block: inactive; ANO1 block: inactive; Kir21 block: -2.1; KCNK9 inh: inactive

What do the screens show for `CC(C)CC1NC(=O)N(CC(=O)Nc2cc(S(=O)(=O)N3CCOCC3)ccc2Cl)C1=O` (configuration not stated)?
ANO1 activ: inactive; KCNK3 block: inactive

Results for CC(C)On1c(SCC(=O)N(C)C)nc2ccccc2c1=O ?
ANO1 block: inactive; Kir21 block: 0.37; KCNK9 inh: inactive

What do the screens show for `Cn1c(Oc2ccc(Cl)cc2)c(C=O)c2ccccc21`?
ANO1 activ: inactive; KCNK3 block: inactive; ANO1 block: inactive; Kir21 block: 0.01; KCNK9 inh: inactive

What do the screens show for `CN(C)c1ccc(C2C3CCCc4ccccc4C3=NN2C)cc1` (configuration not stated)?
ANO1 activ: inactive; KCNK3 block: inactive; ANO1 block: inactive; Kir21 block: -0.4; KCNK9 inh: inactive; KCNK9 block conf: inactive; Kir2-1 spec: inactive; HEK293 Tl ctr: inactive

How did COc1ccccc1NC(=S)NC1CCC(CC2CCC(NC(=S)Nc3ccccc3OC)CC2)CC1 (configuration not stated) do in these assays?
ANO1 activ: inactive; KCNK3 block: inactive; ANO1 block: inactive; Kir21 block: 0; KCNK9 inh: inactive

Results for Cc1ccc(NS(=O)(=O)c2cc(NC(=O)c3ccc4c(c3)NC(=O)CS4)ccc2C)c(C)c1 ?
ANO1 activ: inactive; KCNK3 block: inactive; ANO1 block: inactive; Kir21 block: 0.13; KCNK9 inh: inactive

How did O=C(CSc1ccc([N+](=O)[O-])cn1)Nc1ccccc1N1CCOCC1 do in these assays?
ANO1 activ: inactive; KCNK3 block: inactive; ANO1 block: inactive; Kir21 block: -4.6*; KCNK9 inh: inactive

What do the screens show for `O=C(COC(=O)c1ccc(O)cc1O)NC1CC1`?
ANO1 activ: inactive; KCNK3 block: inactive

How did COc1ccc(-c2cc(-c3ccccc3)nc(Cl)n2)cc1OC do in these assays?
ANO1 activ: inactive; KCNK3 block: inactive; ANO1 block: inactive; Kir21 block: 1; KCNK9 inh: inactive

How did Clc1cccc(COn2c(-c3ccc(Cl)cc3Cl)nc3ncccc32)c1 do in these assays?
ANO1 activ: inactive; KCNK3 block: inactive; ANO1 block: inactive; Kir21 block: -2.3; KCNK9 inh: -8.8*; KCNK9 block conf: 46%*; Kir2-1 spec: inactive; HEK293 Tl ctr: 35%*

How did CCCC(=O)Nc1cccc(-c2nc3ccccc3c(=O)o2)c1 do in these assays?
ANO1 activ: inactive; KCNK3 block: inactive; ANO1 block: inactive; Kir21 block: 0.31; KCNK9 inh: inactive

How did O=C(OCC(=O)N(C1CCCCC1)C1CCCCC1)c1ccccc1O do in these assays?
ANO1 activ: inactive; KCNK3 block: inactive; ANO1 block: inactive; Kir21 block: 0.96; KCNK9 inh: -9.4*; KCNK9 block conf: 37%*; Kir2-1 spec: inactive; HEK293 Tl ctr: 24%*

Results for Cc1cccc(N2CCN(C(=O)COc3cccc4c3OC(C)(C)C4)CC2)c1C ?
ANO1 activ: inactive; KCNK3 block: inactive; ANO1 block: inactive; Kir21 block: 0; KCNK9 inh: -8.7*; KCNK9 block conf: 25%*; Kir2-1 spec: inactive; HEK293 Tl ctr: inactive

Results for Cc1sc(-c2c(C#N)c(N)nc3c2CCCCCC3)cc1[N+](=O)[O-] ?
ANO1 activ: inactive; KCNK3 block: inactive; ANO1 block: inactive; Kir21 block: 0.7; KCNK9 inh: inactive
